According to PubChem BioAssay (EPA / NIEHS):
Records with an inconclusive call do not appear. Activity calls are given as the source filed them. Rule for the calls, unless noted: active = hit-call score of the fitted dose curve at least 0.9, where 1 is the maximum; inactive = score below 0.9.

Assays:
[1] = TOX21_p53_BLA_p2_viability: Viability Assessment in the Tox21 HCT-116 p53 Agonism Beta-lactamase Assay, Phase 2 (AID 2283591; active = hit-call score of the fitted dose curve at least 0.9, where 1 is the maximum;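 note: compound exposure lasted 16 h at 37 °C; actives lower the ATP signal meaning cytotoxicity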)
Outline: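 HCT116 p53-bla cells, 4000/well, dosed after 5 h plating (217-fold dilution of DMSO stocks) and incubated 16 h at 37C. Viability taken as cellular ATP by CellTiter-Glo luminescence after 30 min RT; signal loss marks cytotoxicity.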

[2] = biological target: Cellular tumor antigen p53 (Homo sapiens) (UniProt P04637); assay: TOX21_p53_BLA_p2_ratio: Tox21 HCT-116 p53 Agonism Beta-lactamase Assay, Ratio, Phase 2 (AID 2283592; active = hit-call score of the fitted dose curve at least 0.9, where 1 is the maximum)
Outline: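 HCT116 p53-bla; 4000 cells/well; 5 h pre-incubation; cpd in DMSO, 217-fold dilution; 16 h 37C/5% CO2; CCF4-AM 2 h RT; Ex 405, Em 460/530 ratio; DMSO = baseline; positive fitting direction.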

[3] = TOX21_p53_BLA_p3_viability: Viability Assessment in the Tox21 HCT-116 p53 Agonism Beta-lactamase Assay, Phase 3 (AID 2283593; active = hit-call score of the fitted dose curve at least 0.9, where 1 is the maximum;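 note: cells exposed to compound for 16 h before reading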)
Outline: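 HCT116 cells, 4000/well, dosed 5 h after plating by pin transfer (217-fold dilution from DMSO stock) and incubated 16 h at 37C, 5% CO2. Viability read as ATP luminescence with CellTiter-Glo after 30 min at room temperature.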

[4] = TOX21_p53_BLA_p4_viability: Viability Assessment in the Tox21 HCT-116 p53 Agonism Beta-lactamase Assay, Phase 4 (AID 2283597; active = hit-call score of the fitted dose curve at least 0.9, where 1 is the maximum;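 note: hits lower the luminescence signal meaning cytotoxicity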)
Outline: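 Cells plated, 5 h pre-incubation; DMSO compounds pinned (217-fold dilution); 16 h, 37C/5% CO2; CCF4-AM 2 h RT; CellTiter-Glo 30 min RT; luminescence read.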

[5] = TOX21_p53_BLA_p5_viability: Viability Assessment in the Tox21 HCT-116 p53 Agonism Beta-lactamase Assay, Phase 5 (AID 2283600; active = hit-call score of the fitted dose curve at least 0.9, where 1 is the maximum)
Outline: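 4000 cells/well; 5 h pre-incubation; DMSO compounds pin-transferred, 217-fold dilution; 16 h, 37C/5% CO2; CCF4-AM 2 h RT; CellTiter-Glo 30 min RT; luminescence.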

[6] = biological target: Cellular tumor antigen p53 (Homo sapiens) (UniProt P04637); assay: TOX21_p53_BLA_p4_ratio: Tox21 HCT-116 p53 Agonism Beta-lactamase Assay, Ratio, Phase 4 (AID 2283601; active = hit-call score of the fitted dose curve at least 0.9, where 1 is the maximum)
Outline: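 HCT-116 p53 beta-lactamase reporter cells (4000/well) preincubated 5 h, then compound (217-fold dilution of DMSO stock) for 16 h at 37C. CCF4-AM substrate added 2 h at room temperature; 460/530 nm emission ratio fitted upward versus DMSO.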

[7] = CCTE_Shafer_MEA_dev_firing_rate_mean: CCTE's Neural Network Formation Assay for Mean Firing Rate, Shafer Lab (AID 2284031)
Outline: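 Developing rat cortical networks on MEA plates undergo 12-day compound exposure. Firing frequency, averaged across active electrodes, is integrated as area under the curve over four recording days, referenced to DMSO.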

[8] = CCTE_Shafer_MEA_dev_per_burst_spike_percent: CCTE's Neural Network Formation Assay for Percent of Spikes in a Burst, Shafer Lab (AID 2284032)
Outline: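 Rat primary cortical neurons on 16-electrode MEA wells, dosed from plating day 0 for 12 days with renewal on DIV 5 and 9; spikes-in-bursts percentage averaged over bursting electrodes, collapsed as AUC across days 5, 7, 9, 12; loss direction versus DMSO.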

[9] = CCTE_Shafer_MEA_dev_active_electrodes_number: CCTE's Neural Network Formation Assay for Number of Active Electrodes, Shafer Lab (AID 2284040; active = hit-call score of the fitted dose curve at least 0.9, where 1 is the maximum)
Outline: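 Rat cortical primary cultures, 1.5 x 10^5 cells/well, PEI-coated MEA, laminin drop. Continuous exposure DIV 0–12; full media/compound change DIV 5, 9. Readout: electrodes with mean firing ≥5 spikes/min; AUC across days; loss vs DMSO.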

[10] = CCTE_Shafer_MEA_dev_burst_rate: CCTE's Neural Network Formation Assay for Burst Rate, Shafer Lab (AID 2284042)
Outline: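 Cells plated, treated day 0; recorded DIV 5, 7, 9, 12; fed and re-treated DIV 5, 9. Endpoint: bursts per recording time, active-electrode well mean, trapezoidal AUC, fitted in decreasing direction against DMSO baseline.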

[11] = CCTE_Shafer_MEA_dev_bursting_electrodes_number: CCTE's Neural Network Formation Assay for Number of Bursting Electrodes, Shafer Lab (AID 2284043; active = hit-call score of the fitted dose curve at least 0.9, where 1 is the maximum)
Outline: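 Primary rat cortical neurons plated on 16-electrode MEA wells, exposed from day 0 with compound renewed at DIV 5 and 9. Electrodes bursting ≥1 burst per 2 min counted on days 5, 7, 9 and 12; trapezoidal AUC across days, fitted for loss versus DMSO.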

[12] = CCTE_Shafer_MEA_dev_per_burst_interspike_interval: CCTE's Neural Network Formation Assay for Burst Interspike Interval, Shafer Lab (AID 2284044);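 note: mean spike spacing inside bursts as AUC over recordings on days 5 7 9 12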
Outline: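 Neurons from rat cortex plated onto PEI-coated MEA wells with laminin […] at 1.5 x 10^5 cells/well, then treated from day 0. Media and compound fully replaced on DIV 5 and 9. Extracellular spontaneous firing recorded four times; interspike interval per burst summarised as AUC.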

[13] = CCTE_Shafer_MEA_dev_interburst_interval_mean: CCTE's Neural Network Formation Assay for Mean Interburst Interval, Shafer Lab (AID 2284046);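 note: well-mean interburst interval of bursting electrodes as AUC over four recording days; curve fitted for decrease in interburst interval relative to DMSO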
Outline: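 Developing rat cortical networks on 48-well MEAs receive compound from the day of plating. Burst intervals from each active electrode are averaged per well, and AUC over the recording days is fitted in the negative direction against DMSO.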

[14] = CCTE_Shafer_MEA_dev_network_spike_number: CCTE's Neural Network Formation Assay for Number of Network Spikes, Shafer Lab (AID 2284048)
Outline: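 Primary rat cortical neurons on PEI/laminin 48-well MEA plates, dosed from plating day 0 for 12 days, renewed at DIV 5 and 9. Network spike counts recorded DIV 5, 7, 9, 12, collapsed as trapezoidal AUC; DMSO baseline.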

[15] = CCTE_Shafer_MEA_dev_network_spike_peak: CCTE's Neural Network Formation Assay for Mean Number of Electrodes in Network Spike, Shafer Lab (AID 2284049)
Outline: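 Network-spike peak electrode count from recordings on days 5, 7, 9 and 12 was combined as trapezoidal area under the curve. Rat cortical cultures were treated continuously from plating, with compound renewed at each feed (DIV 5, 9); fits versus DMSO.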

[16] = CCTE_Shafer_MEA_dev_spike_duration_mean: CCTE's Neural Network Formation Assay for Mean Spike Duration, Shafer Lab (AID 2284051);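 note: mean network spike duration pooled as area under curve over DIV 5 to 12 recordings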
Outline: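 Readout is the average length of network spikes, clustered firing across electrodes, summed over DIV 5, 7, 9 and 12 as area under the curve. Neurons from rat cortex developed networks on MEA plates under continuous 12-day exposure.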

[17] = CCTE_Shafer_MEA_dev_network_spike_duration_std: CCTE's Neural Network Formation Assay for Standard Deviation of Network Spike Duration, Shafer Lab (AID 2284052);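 note: area under curve of spike duration SD across recording days 5 to 12; hits are decreases in network spike duration SD versus DMSO vehicle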
Outline: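 Read-out is the trapezoidal area-under-the-curve across recordings made on days 5, 7, 9 and 12, fitted in the negative direction against DMSO baseline. Neurons were primary rat cortical cells treated from day 0, with treatment renewed at each feed.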

[18] = CCTE_Shafer_MEA_dev_per_network_spike_spike_number_mean: CCTE's Neural Network Formation Assay for Mean Number of Spikes in a Network Spike, Shafer Lab (AID 2284053)
Outline: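 Continuous twelve-day exposure of developing rat cortical networks grown over 16 microelectrodes per well; spontaneous firing is captured at four time points, and the per-network-spike spike number is integrated over development by trapezoidal AUC.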

[19] = UKN5_HCS_SBAD2_cell_viability: Viability Assessment in the University of Konstanz (UKN) Leist Lab Neurite Outgrowth Assay in human iPSC-derived immature Dorsal Root Ganglia Neurons (UKN5) (AID 2284056)
Outline: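 iPSC-derived immature peripheral neurons (SBAD2) seeded on Matrigel with CHIR99021, SU5402 and DAPT, dosed 1 h later for 24 h. Viability from Hoechst H-33342 and calcein-AM live staining, high-content imaging; bidirectional fit versus DMSO.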

[20] = CCTE_Shafer_MEA_dev_LDH: CCTE's Lactate Dehydrogenase Assay for Cytotoxicity in the Neural Network Formation Assay, Shafer Lab (AID 2284068; active = hit-call score of the fitted dose curve at least 0.9, where 1 is the maximum;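 note: exposure for twelve days from plating with re-dosing on DIV 5 and 9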)
Outline: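 Cytotoxicity companion to network-formation recordings: rat cortical neurons received compound over 12 days of development, re-dosed at DIV 5 and 9 feeds. Viability was inferred from LDH enzyme activity relative to DMSO.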

[21] = UKN5_HCS_SBAD2_neurite_outgrowth: University of Konstanz (UKN) Leist Lab Neurite Outgrowth Assay in human iPSC-derived immature Dorsal Root Ganglia Neurons (UKN5) (AID 2284070); details: actives raise or lower the signal
Outline: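 SBAD2 neurons, 24 h compound treatment, calcein-AM neurite area via HCS imaging; DMSO baseline, gain or loss of signal.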

[22] = CCTE_Shafer_MEA_dev_mutual_information_norm: CCTE's Neural Network Formation Assay for Mutual Information Normalization, Shafer Lab (AID 2284091)
Outline: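 Primary rat cortical neurons on PEI-coated 48-well MEA plates, 1.5 x 10^5 cells/well, exposed from day 0 through day 12 with re-dosing at DIV 5 and 9. Mutual information between electrodes recorded days 5, 7, 9, 12; trapezoidal AUC, loss-of-signal fit versus DMSO.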

[23] = CCTE_Shafer_MEA_dev_correlation_coefficient_mean: CCTE's Neural Network Formation Assay for Mean Correlation Coefficient, Shafer Lab (AID 2284093)
Outline: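 Read-out: well-mean correlation coefficient of spike trains between electrode pairs, collapsed over four recording days as trapezoidal area-under-the-curve. Developing rat cortical neuron networks grown on MEAs received test chemical continuously from plating.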

[24] = UKN2_HCS_IMR90_neural_migration: University of Konstanz (UKN) Leist Lab Neural Crest Cell Migration Assay in human induced IMR90 Pluripotent Stem Cells (UKN2) (AID 2284204); details: actives raise or lower the signal
Outline: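 iPSC-derived IMR90 neural crest cells seeded around stoppers on PLO/laminin/fibronectin; migration started in N2-S medium with EGF/FGF, compounds added after 24 h for 24 h. Migration into cell-free area imaged after calcein-AM/Hoechst staining; bidirectional fit versus DMSO.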

[25] = UKN4_HCS_LUHMES_neurite_outgrowth: University of Konstanz (UKN) Leist Lab Neurite Outgrowth Assay in human LUHMES cells (UKN4) (AID 2284206); details: actives raise or lower the signal
Outline: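 2-day-differentiated LUHMES, 24 h cpd exposure, live calcein-AM + H-33342 stain, HCS fluorescence imaging of neurite area; DMSO = baseline, bidirectional fit.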

[26] = CCTE_Mundy_HCI_Cortical_Synap_Neur_Matur_NeuriteSpotCountPerNeuriteLength: CCTE's Synaptogenesis and Neurite Maturation Assay in rat cortical cells for Neurite Spot Count per Neurite Length, Mundy Lab (AID 2284210)
Outline: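 Rat primary cortical cultures, AraC added at DIV 5 to suppress glia; chemical exposure from DIV 7 to DIV 12. Fixed cells stained for MAP2 and synaptophysin plus Hoechst; synaptophysin puncta per neurite length quantified by high-content imaging, relative to DMSO.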

[27] = CCTE_Mundy_HCI_Cortical_NOG_NeuriteLength: CCTE's Neurite Outgrowth Assay in rat cortical cells for Neurite Length, Mundy Lab (AID 2284213)
Outline: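 Neurite length was read by high-content imaging of βIII-tubulin-labelled neurites in rat primary cortical cultures. Activity was fitted relative to DMSO.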

[28] = CCTE_Mundy_HCI_Cortical_Synap_Neur_Matur_NeuriteLength: CCTE's Synaptogenesis and Neurite Maturation Assay in rat cortical cells for Neurite Length, Mundy Lab (AID 2284214)
Outline: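 Neurite length in rat primary cortical cultures is imaged after MAP2, synaptophysin and Hoechst staining. Dosing starts DIV 7, ending DIV 12; DMSO serves as negative control and baseline.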

[29] = CCTE_Mundy_HCI_Cortical_Synap_Neur_Matur_NeuriteSpotCountPerNeuron: CCTE's Synaptogenesis and Neurite Maturation Assay in rat cortical cells for Neurite Spot Count per Neuron Count, Mundy Lab (AID 2284215)
Outline: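 Rat cortical primary cultures; AraC DIV 5 to arrest glia; dosing + media change DIV 7; fixed DIV 12. Anti-MAP2/anti-synaptophysin, Hoechst nuclei; HCI puncta count per neuron, positive fitting direction vs DMSO.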

[30] = CCTE_Mundy_HCI_Cortical_Synap_Neur_Matur_SynapseCount: CCTE's Synaptogenesis and Neurite Maturation Assay in rat cortical cells for Synapse Count, Mundy Lab (AID 2284218)
Outline: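 Synapse count per neuron is measured in rat cortical neurons exposed to chemicals between DIV 7 and DIV 12, with glial growth arrested by AraC at DIV 5. Synaptophysin and MAP2 staining is imaged automatically; activity is fitted relative to DMSO.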

[31] = CCTE_Mundy_HCI_Cortical_Synap_Neur_Matur_CellBodySpotCount: CCTE's Synaptogenesis and Neurite Maturation Assay in rat cortical cells for Cell Body Spot Count, Mundy Lab (AID 2284223)
Outline: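 Rat cortical neurons; AraC @ DIV 5; dose + media change DIV 7; fix DIV 12; anti-MAP2/anti-synaptophysin IF, Hoechst; HCI count of soma synaptophysin puncta/neuron; DMSO = negative control.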

[32] = UKN4_HCS_LUHMES_cell_viability: Viability Assessment in the University of Konstanz (UKN) Leist Lab Neurite Outgrowth Assay in human LUHMES cells (UKN4) (AID 2284232)
Outline: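 Human dopaminergic-model LUHMES neurons were exposed to chemicals for 24 h after a 2-day differentiation. Viability was scored by imaging Hoechst H-33342 staining, with activity fitted in both directions relative to DMSO controls.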

[33] = UKN2_HCS_IMR90_cell_viability: Viability Assessment in the University of Konstanz (UKN) Leist Lab Neural Crest Cell Migration Assay in human induced IMR90 Pluripotent Stem Cells (UKN2) (AID 2284233);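 note: viability of neural crest cells differentiated from IMR90 iPSC measured by calcein-AM fluorescence imaging; cells exposed to compound for 24 h after a 24 h migration phase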
Outline: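 Neural crest cells derived from IMR90 iPSC migrate into a stopper-free zone for 24 h in EGF/FGF medium, then are exposed to compound for 24 h. Viability assessed by calcein-AM and Hoechst staining with high-content imaging, fitted bidirectionally versus DMSO.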

[34] = CCTE_Mundy_HCI_hNP1_Casp3_7: CCTE's Caspase-Glo 3/7 Assay in human neuroprogenitor cells for Apoptosis, Mundy Lab (AID 2284240)
Outline: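 Luminescent caspase-3/7 readout, 26.5 h post-dose, in human neural progenitor cells from WA09 embryonic stem cells. Cells grew 40–44 h at 37 °C, 5% CO2 before chemical addition. Activity analysed as signal increase over DMSO baseline.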

Measured: outcome

Cellular tumor antigen p53 (Homo sapiens), sequence (P04637 whole entry, looked up): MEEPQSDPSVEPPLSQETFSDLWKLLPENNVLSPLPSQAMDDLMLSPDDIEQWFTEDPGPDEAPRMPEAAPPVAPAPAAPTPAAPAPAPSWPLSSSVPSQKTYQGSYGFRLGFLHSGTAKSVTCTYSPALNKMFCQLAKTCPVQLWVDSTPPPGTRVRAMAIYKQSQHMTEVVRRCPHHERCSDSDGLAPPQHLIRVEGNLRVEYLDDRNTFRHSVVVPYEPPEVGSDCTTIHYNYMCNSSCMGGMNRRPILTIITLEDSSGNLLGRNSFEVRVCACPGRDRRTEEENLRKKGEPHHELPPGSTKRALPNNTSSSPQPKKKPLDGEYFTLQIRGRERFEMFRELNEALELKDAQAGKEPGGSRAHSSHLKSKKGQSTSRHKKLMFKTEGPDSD

COC(=O)[C@H]1[C@@H](OC(=O)c2ccccc2)C[C@@H]2CC[C@H]1N2C
inactive: [1] | [2] | [3] | [4] | [5] | [6] | [7] | [8] | [9] | [10] | [11] | [12] | [13] | [14] | [15] | [16] | [17] | [18] | [19] | [20] | [21] | [22] | [23] | [24] | [25] | [26] | [27] | [28] | [29] | [30] | [31] | [32] | [33] | [34]
